PubChem BioAssay AID623989 (Broad Institute, 2012)
Entries with a potency or affinity are not part of this list. Results filed as inconclusive are left out. Active and inactive are the calls of the source.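 The calls were made as follows: active = curve fit gives half-maximal inhibition potency at or below twice the top tested dose in every run; inconclusive = runs disagree, flat partial inhibition, or poor curve fit; inactive = inactive in every run, flat, reversed or weak.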

Target: Glycogen synthase kinase-3 beta (Homo sapiens) (UniProt P49841)
Sequence (P49841 whole entry, looked up): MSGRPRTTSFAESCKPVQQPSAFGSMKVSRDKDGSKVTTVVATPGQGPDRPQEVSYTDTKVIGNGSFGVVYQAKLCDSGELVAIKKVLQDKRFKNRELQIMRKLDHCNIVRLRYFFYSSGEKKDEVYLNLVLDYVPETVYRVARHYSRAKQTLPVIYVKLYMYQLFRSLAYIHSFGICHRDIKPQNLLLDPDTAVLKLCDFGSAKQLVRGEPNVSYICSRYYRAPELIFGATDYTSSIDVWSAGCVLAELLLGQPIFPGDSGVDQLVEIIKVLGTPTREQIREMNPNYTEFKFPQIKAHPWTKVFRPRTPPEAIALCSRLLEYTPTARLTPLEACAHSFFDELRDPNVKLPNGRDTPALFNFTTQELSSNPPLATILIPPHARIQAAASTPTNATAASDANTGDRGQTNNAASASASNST
Experiment: inhibition of human GSK3B activity – biochemical, microfluidics, dry powder samples, set 2, dose response (AID 623989)

## COc1cc(C(=O)N2CCN(c3ccccn3)CC2)cc(OC)c1OC
  outcome: inactive
